Results taken from PubChem BioAssay (NCATS).

Target: Nicotinamide N-methyltransferase (Homo sapiens) (UniProt P40261)
Test: Confirmatory Screen for Target Class Profiling of Small Molecule Inhibitors of Methyltransferases (AID 1745852)
Conditions: MTase-Glo luminescence, SAH detection, recombinant enzyme; measured here: NNMT max response; stronger effect = lower value

Chain of Nicotinamide N-methyltransferase (Homo sapiens) (P40261 whole entry, looked up): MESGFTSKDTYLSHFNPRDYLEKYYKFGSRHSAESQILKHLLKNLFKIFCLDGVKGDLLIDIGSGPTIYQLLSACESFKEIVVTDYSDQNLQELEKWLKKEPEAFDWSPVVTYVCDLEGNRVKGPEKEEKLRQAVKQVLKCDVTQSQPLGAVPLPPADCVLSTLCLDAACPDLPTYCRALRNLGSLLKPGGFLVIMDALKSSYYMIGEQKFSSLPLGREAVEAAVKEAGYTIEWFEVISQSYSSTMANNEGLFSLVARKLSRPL

| Compound | activity [%] |
| --- | --- |
| CC(C)Cn1c(=O)c2ccccc2n2c(=O)n(CC(=O)c3cccc(Cl)c3)nc12 | -38.9 |
| CC1(C(=O)NC2CCCCCC2)Cn2c(cc3occc32)C(=O)N1Cc1ccc2c(c1)OCO2 (stereo not given) | -18 |
| Cc1ccc2c(c1)c(=O)[nH]c1c(C(=O)NCc3ccc4c(c3)OCO4)sc(=S)n12 | -60.7 |
| Cc1nc2cccnc2n1CC1CCCN(S(=O)(=O)c2ccc3c(c2)OCCO3)C1 (stereo not given) | -4.66 |
| Cc1nc(NC(=O)C2CC(=O)N(c3n[nH]c4cc(Br)ccc34)C2)sc1C (stereo not given) | -94.1 |
| CN(C)CCNC(=O)c1ccnc(-c2nnc3ccc(N(C)c4ccccc4)nn23)c1 | -14.4 |
| COc1ccc(CCN2C(=O)c3cc4oc(C)cc4n3CC2(C)C(=O)NC2CCCCC2)cc1OC (stereo not given) | -78.3 |
| CC(C)NC(=O)c1ccccc1OCC1CCCN(Cc2cn(C)c3ccccc23)C1 (stereo not given) | 4.67 |
| O=C1c2ccccc2C(=O)c2cc(S(=O)(=O)Nc3ccc(Br)cc3)ccc21 | -13.8 |
| CC(C)CCn1c(=O)c2ccccc2n2c(CCC(=O)N3CCN(c4ccccc4F)CC3)nnc12 | -60.1 |
| COc1cccc(NC(=O)Cn2c(=O)oc3cc(S(=O)(=O)N4CCCC4)ccc32)c1 | 4.37 |
| CCN(CC)CCNC(=O)CCc1nnc2n(Cc3ccc(C)cc3)c(=O)c3ccccc3n12 | -14.5 |
| CC1CC(C)CN(S(=O)(=O)c2ccc3c(c2)oc(=O)n3CC(=O)Nc2ccc(F)cc2)C1 (stereo not given) | -4.58 |
| COc1cc(F)ccc1-c1cc(-c2ccc(=O)[nH]c2)c2cncn2c1 | -11 |
| O=C1c2ccccc2C(=O)c2c1cccc2S(=O)(=O)Nc1ccc(Cl)cc1 | -1.28 |
| CC1(C(=O)NC2CCCC2)Cn2c(c(-n3cccc3)c3ccccc32)C(=O)N1Cc1ccccn1 (stereo not given) | -46.2 |
| O=C(NCc1cccc(F)c1)c1nc2c(o1)CCN(CC1CCCC1)CC2 | 5.46 |
| Cc1ccc(-c2ccc(N)nc2)c2cccnc12 | -2.78 |
| O=C(CCc1nnc2n(CCc3ccccc3)c(=O)c3ccccc3n12)NCCCN1CCCCC1 | 0.418 |
| CCc1cccc(NC(=O)Cn2c(=O)oc3cc(S(=O)(=O)N4CC(C)CC(C)C4)ccc32)c1 (stereo not given) | -6.52 |

| Compound | activity [%] |
| --- | --- |
| Cn1c(COc2cccc(CN3CCCC3)c2Cl)nnc1C1CC(N)C1 (stereo not given) | -2.09 |
| CCn1cc(CN2CCN(C(=O)c3cccs3)CC2)ccc1=O | -1.21 |
| CN1CCC(N2C[C@@H]3C[C@H]2C(=O)N(CC2CC2)c2ccccc2O3)CC1 | -1.59 |
| COc1cccc(-c2ccccc2NC(=O)C2CCN(CC=C(C)C)CC2)c1 | -3.23 |
| O=C(NCCc1ccccc1)N1CCn2cccc2C1Cc1ccccc1 (stereo not given) | -8.34 |
| CN(Cc1ccccc1)C1(C(=O)NC2CCC(O)CC2)Cc2ccccc2C1 (stereo not given) | 7.08 |
| CN1CCC(N2CC[C@H](c3nc4ccccc4[nH]3)C2)CC1 | -26.5 |
| CC(C)CCn1c(=O)c2ccccc2n2c(CCC(=O)N3CCN(Cc4ccccc4)CC3)nnc12 | -63.2 |
| Cc1nc2c3ccccc3n3c(CCCC(=O)NCCCN(C)Cc4ccccc4)nnc3n2n1 | -3.81 |
| O=C(NCCCN1CCc2ccccc2C1)C1CCc2ncc(-c3ccc(F)cc3)n2C1 (stereo not given) | 3.39 |
| Cc1c(OCc2ccc(C(=O)O)o2)ccc2c(-c3ccccc3)cc(=O)oc12 | -34.7 |
| O=C(CCCc1nnc2n3nc(-c4ccccc4)nc3c3ccccc3n12)NCCCN1CCCCC1 | 2.5 |
| COc1ccc(CCN2C(=O)c3cc4occc4n3CC2(C)C(=O)NC2CCCCC2)cc1OC (stereo not given) | -47.9 |
| O=C(CCc1nnc2n(CCc3ccccc3)c(=O)c3ccccc3n12)N1CCC(N2CCCCC2)CC1 | -3.96 |
| Cc1oc(C(=O)O)cc1COc1ccc2c(-c3ccccc3)cc(=O)oc2c1C | -43.8 |
| Cc1noc(C)c1-c1cc2c(cc(C)n2CCN(C)C)c(Nc2ccncn2)n1 | -15.3 |
| COc1ccc(CCN2C(=O)c3ccc(-c4ccco4)n3CC2(C)C(=O)NC2CCCC2)cc1OC (stereo not given) | -65.9 |
| NC(=O)C1(N2CCCCC2)CCN(c2nc3c(S(=O)(=O)c4ccccc4)nnn3c3ccccc23)CC1 | -8.86 |
| Cn1c(=O)n(C)c2cc(S(=O)(=O)Nc3cc4c(cc3NCc3ccccc3)n(C)c(=O)n4C)ccc21 | -35.1 |
| Fc1cccc(-c2nnn3c2nc(NCCc2ccccc2)c2ccccc23)c1 | -12.6 |

Target: Phenylethanolamine N-methyltransferase (Homo sapiens) (UniProt P11086)
Test: as above
Conditions: MTase-Glo luminescence, SAH detection, recombinant enzyme; measured here: PNMT max response; stronger effect = lower value

Chain of Phenylethanolamine N-methyltransferase (Homo sapiens) (P11086 whole entry, looked up): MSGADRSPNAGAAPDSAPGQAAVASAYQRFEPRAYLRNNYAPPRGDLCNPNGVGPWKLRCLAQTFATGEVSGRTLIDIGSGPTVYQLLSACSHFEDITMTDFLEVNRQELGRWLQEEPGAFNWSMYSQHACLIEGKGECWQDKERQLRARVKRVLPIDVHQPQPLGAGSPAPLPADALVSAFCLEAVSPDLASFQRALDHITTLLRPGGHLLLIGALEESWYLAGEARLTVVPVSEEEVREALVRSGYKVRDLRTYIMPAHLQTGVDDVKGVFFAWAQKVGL

| Compound | activity [%] |
| --- | --- |
| CC(C)Cn1c(=O)c2ccccc2n2c(=O)n(CC(=O)c3cccc(Cl)c3)nc12 | -8.68 |
| CC1(C(=O)NC2CCCCCC2)Cn2c(cc3occc32)C(=O)N1Cc1ccc2c(c1)OCO2 (stereo not given) | -10.8 |
| Cc1ccc2c(c1)c(=O)[nH]c1c(C(=O)NCc3ccc4c(c3)OCO4)sc(=S)n12 | -35.6 |
| Cc1nc2cccnc2n1CC1CCCN(S(=O)(=O)c2ccc3c(c2)OCCO3)C1 (stereo not given) | -0.0682 |
| Cc1nc(NC(=O)C2CC(=O)N(c3n[nH]c4cc(Br)ccc34)C2)sc1C (stereo not given) | 7.69 |
| CN(C)CCNC(=O)c1ccnc(-c2nnc3ccc(N(C)c4ccccc4)nn23)c1 | -6.46 |
| COc1ccc(CCN2C(=O)c3cc4oc(C)cc4n3CC2(C)C(=O)NC2CCCCC2)cc1OC (stereo not given) | -5.67 |
| CC(C)NC(=O)c1ccccc1OCC1CCCN(Cc2cn(C)c3ccccc23)C1 (stereo not given) | 10.4 |
| O=C1c2ccccc2C(=O)c2cc(S(=O)(=O)Nc3ccc(Br)cc3)ccc21 | -18.5 |
| CC(C)CCn1c(=O)c2ccccc2n2c(CCC(=O)N3CCN(c4ccccc4F)CC3)nnc12 | -4.6 |
| COc1cccc(NC(=O)Cn2c(=O)oc3cc(S(=O)(=O)N4CCCC4)ccc32)c1 | -58.7 |
| CCN(CC)CCNC(=O)CCc1nnc2n(Cc3ccc(C)cc3)c(=O)c3ccccc3n12 | 0.867 |
| CC1CC(C)CN(S(=O)(=O)c2ccc3c(c2)oc(=O)n3CC(=O)Nc2ccc(F)cc2)C1 (stereo not given) | -42.5 |
| COc1cc(F)ccc1-c1cc(-c2ccc(=O)[nH]c2)c2cncn2c1 | -5.79 |
| O=C1c2ccccc2C(=O)c2c1cccc2S(=O)(=O)Nc1ccc(Cl)cc1 | -37 |
| CC1(C(=O)NC2CCCC2)Cn2c(c(-n3cccc3)c3ccccc32)C(=O)N1Cc1ccccn1 (stereo not given) | 0 |
| O=C(NCc1cccc(F)c1)c1nc2c(o1)CCN(CC1CCCC1)CC2 | -10.1 |
| Cc1ccc(-c2ccc(N)nc2)c2cccnc12 | 1.29 |
| O=C(CCc1nnc2n(CCc3ccccc3)c(=O)c3ccccc3n12)NCCCN1CCCCC1 | 0.873 |
| CCc1cccc(NC(=O)Cn2c(=O)oc3cc(S(=O)(=O)N4CC(C)CC(C)C4)ccc32)c1 (stereo not given) | -59.2 |

| Compound | activity [%] |
| --- | --- |
| Cn1c(COc2cccc(CN3CCCC3)c2Cl)nnc1C1CC(N)C1 (stereo not given) | -1.62 |
| CCn1cc(CN2CCN(C(=O)c3cccs3)CC2)ccc1=O | -6.54 |
| CN1CCC(N2C[C@@H]3C[C@H]2C(=O)N(CC2CC2)c2ccccc2O3)CC1 | 3.64 |
| COc1cccc(-c2ccccc2NC(=O)C2CCN(CC=C(C)C)CC2)c1 | -3 |
| O=C(NCCc1ccccc1)N1CCn2cccc2C1Cc1ccccc1 (stereo not given) | -0.866 |
| CN(Cc1ccccc1)C1(C(=O)NC2CCC(O)CC2)Cc2ccccc2C1 (stereo not given) | 6.38 |
| CN1CCC(N2CC[C@H](c3nc4ccccc4[nH]3)C2)CC1 | -6.23 |
| CC(C)CCn1c(=O)c2ccccc2n2c(CCC(=O)N3CCN(Cc4ccccc4)CC3)nnc12 | -0.865 |
| Cc1nc2c3ccccc3n3c(CCCC(=O)NCCCN(C)Cc4ccccc4)nnc3n2n1 | -3.01 |
| O=C(NCCCN1CCc2ccccc2C1)C1CCc2ncc(-c3ccc(F)cc3)n2C1 (stereo not given) | -4.05 |
| Cc1c(OCc2ccc(C(=O)O)o2)ccc2c(-c3ccccc3)cc(=O)oc12 | -33.9 |
| O=C(CCCc1nnc2n3nc(-c4ccccc4)nc3c3ccccc3n12)NCCCN1CCCCC1 | 0.451 |
| COc1ccc(CCN2C(=O)c3cc4occc4n3CC2(C)C(=O)NC2CCCCC2)cc1OC (stereo not given) | 1.36 |
| O=C(CCc1nnc2n(CCc3ccccc3)c(=O)c3ccccc3n12)N1CCC(N2CCCCC2)CC1 | 0 |
| Cc1oc(C(=O)O)cc1COc1ccc2c(-c3ccccc3)cc(=O)oc2c1C | -32.8 |
| Cc1noc(C)c1-c1cc2c(cc(C)n2CCN(C)C)c(Nc2ccncn2)n1 | -28.6 |
| COc1ccc(CCN2C(=O)c3ccc(-c4ccco4)n3CC2(C)C(=O)NC2CCCC2)cc1OC (stereo not given) | -5.82 |
| NC(=O)C1(N2CCCCC2)CCN(c2nc3c(S(=O)(=O)c4ccccc4)nnn3c3ccccc23)CC1 | -8.88 |
| Cn1c(=O)n(C)c2cc(S(=O)(=O)Nc3cc4c(cc3NCc3ccccc3)n(C)c(=O)n4C)ccc21 | -25.2 |
| Fc1cccc(-c2nnn3c2nc(NCCc2ccccc2)c2ccccc23)c1 | -9.28 |
